According to PubChem BioAssay:
The source made the active and inactive calls.

Assays:
[1] = compound effects on lung adenocarcinoma cell viability – A549, calcein-AM fluorescence, 48 h, basal, profiling panel (AID 1162); details: higher = more signal
[2] = compound effects on differentiated 3T3-L1 adipocyte viability – cell-based, 3T3-L1 adipocytes, calcein-AM fluorescence, 48 h, basal, profiling panel (AID 1163); details: 3T3-L1 adipocytes viability, higher = more signal
[3] = compound effects on hepatocellular carcinoma cell viability – HepG2, calcein-AM fluorescence, 48 h, basal, profiling panel (AID 1164); details: higher = more signal
[4] = compound effects on multiple myeloma cell viability – MM1S, calcein-AM fluorescence, 48 h, basal, profiling panel (AID 1165); details: higher = more signal;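 further: viability of MM1S multiple myeloma cells under basal unstimulated conditions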
[5] = calcein-AM signal in unstimulated myeloma cells – cell-based, calcein-AM fluorescence, 48 h, PK04 Diversity Set, profiling panel (AID 1166); details: RPMI8226 myeloma viability, higher = more signal;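 further: cells grown under basal conditions without added stimulus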
[6] = JC-1 mitochondrial signal, unstimulated HepG2 cells – cell-based, JC-1 fluorescence, 24 h, 100 nL compound, profiling panel (AID 1167); details: HepG2 mitochondrial potential, higher = more signal
[7] = JC-1 mitochondrial signal, unstimulated adipocytes – cell-based, JC-1 fluorescence, 3T3-L1 adipocytes, 24 h, 100 nL compound, profiling panel (AID 1168); details: JC-1 mitochondrial fluorescence, higher = more signal, called active from +8 up or from −8 down
[8] = JC-1 mitochondrial signal, unstimulated myeloma cells – cell-based, JC-1 fluorescence, RPMI8226, 24 h, 100 nL compound, profiling panel (AID 1169); details: JC-1 mitochondrial potential fluorescence, higher = more signal
[9] = JC-1 mitochondrial signal, unstimulated MM1S myeloma – cell-based, JC-1 fluorescence, 24 h, 100 nL compound, profiling panel (AID 1170); details: MM1S mitochondrial potential, higher = more signal
[10] = resazurin metabolic signal in A549 cells – cell-based, resazurin fluorescence, 24 h, PK04 Diversity Set, profiling panel (AID 1171); details: A549 viability, higher = more signal, called active from +8 up or from −8 down
Further: test concentration not given here.

Row | Structure (SMILES) | z-score [1] | z-score [2] | z-score [3] | z-score [4] | z-score [5] | z-score [6] | z-score [7] | z-score [8] | z-score [9] | z-score [10]
1 | CC(=O)N1Cc2ccccc2C[C@@]2(COC(c3ccc(OCCCO)cc3)=N2)C1=O | 1.23 | 1.93 | 2.01 | -2 | 0.151 | 0.933 | 1.59 (inactive) | -0.894 | -0.394 | 0.89 (inactive)
2 | COC(=O)C(CC#Cc1ccc2c(c1)[C@]1(C(=O)N2)[C@H](C(=O)O)[C@H]2C(=O)O[C@H](c3ccccc3)[C@H](c3ccccc3)N2[C@@H]1c1ccc(O)cc1)C(=O)OC | -0.389 | -0.405 | 0.0982 | -0.0724 | -0.263 | -2.08 | -0.269 (inactive) | -0.28 | -0.331 | 0.831 (inactive)
3 | COc1cc2c(cc1O)C(C1CC1)N(Cc1cc3c(cc1Br)OCO3)CC2 (stereo not given) | -3.4 | -0.204 | -3.79 | -3.15 | -4.48 | -1.85 | -0.457 (inactive) | -0.472 | -2.08 | -4.06 (inactive)
4 | C=CCN1C(=O)[C@]2(O[C@H](CCO)[C@@H]([Si](C)(C)c3ccc(OC)cc3)[C@@H]2C)c2cc(N3CCCCC3=O)ccc21 | -1.25 | 0.257 | -2.15 | -2.54 | -3.82 | -0.61 | -0.305 (inactive) | -0.982 | -1.63 | -3.52 (inactive)
5 | CC(CO)N1C(=O)[C@@H]2C3C(=O)OCCC/C=C\[C@H]3OC23C=CCN(c2ccc4ccccc4c2)C(=O)[C@@H]13 (stereo not given in full) | 0.149 | -0.0935 | 1.14 | 1.74 | 0.931 | 0.811 | -0.373 (inactive) | -0.713 | -0.832 | 0.315 (inactive)
6 | COCCOC(=O)N1C(=O)[C@@]2(c3cc(C#Cc4ccc(OC)cc4)ccc31)[C@H](C(=O)N1CCCCCCC1)[C@H]1C(=O)O[C@H](c3ccccc3)[C@H](c3ccccc3)N1[C@@H]2c1ccc(OCCO)cc1 | 1.36 | 1.96 | 0.638 | -1.36 | 0.809 | 0.162 | -6.15 (inactive) | -0.19 | -0.987 | 1.62 (inactive)
7 | COCC(=C=CC[C@H](O)c1ccccc1OCCO)C[C@H](O)c1cc(Cl)cc(Cl)c1O | -2.79 | -4.68 | -2.64 | -2.93 | -3.02 | -0.775 | 1.66 (inactive) | -0.57 | -1.88 | -3.06 (inactive)
8 | CN(C)CCCCCCNC(=O)[C@@H]1C[C@@H]2C(=O)N[C@@H](CCCCN)C(=O)N2[C@@H]1c1cccc(OCCO)c1 | 0.73 | 0.565 | 1.25 | -0.137 | 0.207 | 1.87 | 0.247 (inactive) | -0.209 | 0.135 | 0.159 (inactive)
9 | CCOC(=O)C1=CCC(c2ccc(C)cc2)N(S(=O)(=O)c2ccc(C)cc2)C1 (stereo not given) | -1.25 | -0.825 | -0.743 | -0.537 | -1.37 | 5.35 | -1.08 (inactive) | 0.0194 | -1.82 | 0.697 (inactive)
10 | COCCOC(=O)N1C(=O)[C@@]2(c3cc(C#CC4=CCCCC4)ccc31)[C@H](C(=O)Nc1nc3ccccc3s1)[C@H]1C(=O)O[C@H](c3ccccc3)[C@H](c3ccccc3)N1[C@@H]2c1ccc(OCCO)cc1 | -0.104 | 0.747 | 0.185 | -0.953 | -0.856 | -2.95 | 0.662 (inactive) | -0.583 | -1.12 | -0.309 (inactive)
11 | C=CCOC(=O)[C@@H]1[C@H]2C(=O)O[C@H](c3ccccc3)[C@H](c3ccccc3)N2[C@H](c2ccc(OCCOC(=O)[C@@H]3C[C@@H]4C(=O)N[C@@H](CCCCN(C)C)C(=O)N4[C@@H]3c3ccc(O)cc3)cc2)[C@@]12C(=O)Nc1ccc(I)cc12 | -0.303 | -0.247 | 0.295 | -0.7 | -0.857 | -1.93 | -0.171 (inactive) | -0.95 | -1.45 | 0.417 (inactive)
12 | O=C1O[C@@H](c2ccccc2)[C@@H](c2ccccc2)N2[C@@H](c3ccccc3OCCO)[C@]3(C(=O)Nc4ccc(C#CC5=CCCCC5)cc43)[C@@H](C(=O)Nc3nc4ccccc4s3)[C@H]12 | -1.36 | 0.608 | -0.786 | -2.8 | -2.88 | -2.9 | -0.353 (inactive) | -1.05 | -1.42 | -0.301 (inactive)
13 | [N-]=[N+]=Nc1ccccc1C[C@@]1(C(=O)NCCN2CCOCC2)N=C(c2ccc(OCCCO)cc2)O[C@@H]1c1ccccc1 | 0.189 | -0.455 | 0.357 | -0.511 | -0.905 | 2.55 | 0.248 (inactive) | -0.293 | -1.35 | -0.524 (inactive)
14 | N#Cc1ccc(NN2C(C(O)c3c(F)cccc3Cl)C=CC3C(=O)N(c4ccccc4)C(=O)C32)cc1 (stereo not given) | 0.212 | -0.684 | 0.0972 | -0.0928 | -0.91 | -1.41 | -1.82 (inactive) | -0.275 | -0.0893 | -0.0273 (inactive)
15 | C=CC[C@]12N=C(c3ccc(OCCCO)cc3)O[C@H]1c1ccccc1N(Cc1ccccc1)C2=O | -0.739 | -0.082 | -0.957 | -3.44 | -3.83 | -0.433 | 2.12 (inactive) | -0.982 | -2.48 | -1.48 (inactive)
16 | COc1ccc(CCN2C(=O)[C@@]3(c4ccc([N+](=O)[O-])cc4)CC(=O)N(C4CCCCC4)[C@@H]3c3ccc(CO)cc32)cc1 | 0.315 | -1.26 | -0.331 | 0.199 | 0.306 | -1.65 | -0.937 (inactive) | -0.694 | -0.838 | -0.113 (inactive)

Row | Structure (SMILES) | z-score [1] | z-score [2] | z-score [3] | z-score [4] | z-score [5] | z-score [6] | z-score [7] | z-score [8] | z-score [9] | z-score [10]
17 | COc1ccc([Si](C)(C)[C@H]2[C@H](CCn3cc([C@H](O)c4ccccc4)nn3)O[C@@]3(C(=O)N(Cc4cccc(N5CCOC5=O)c4)c4ccccc43)[C@@H]2C)cc1 | 0.377 | 0.283 | 0.243 | -1.32 | -0.332 | -0.242 | -0.537 (inactive) | -0.463 | -0.637 | -1.06 (inactive)
18 | C=CCNC(=O)[C@@H]1[C@H]2C(=O)O[C@H](c3ccccc3)[C@H](c3ccccc3)N2[C@H](c2ccc(OCCO)cc2)[C@@]12C(=O)Nc1ccc(C#CCCO)cc12 | -1.11 | 0.422 | 1.27 | -0.563 | 0.256 | 1.1 | 0.0466 (inactive) | -0.591 | -0.183 | 0.344 (inactive)
19 | COc1cc(OC)c(C(O)C2C=CC3C(=O)NC(=O)C3N2Nc2ccc(Cl)cc2Cl)cc1Br (stereo not given) | -1.52 | 0.0779 | -2.49 | -3.42 | -3.97 | -2.87 | -0.82 (inactive) | -1.09 | -1.27 | -2.56 (inactive)
20 | CCCCC(O)C1C=CC2C(=O)N(c3ccccc3)C(=O)C2N1Nc1ccccc1F (stereo not given) | -0.0693 | -0.767 | 0.297 | 0.447 | -0.812 | -1.75 | -0.935 (inactive) | -0.425 | -0.444 | -0.684 (inactive)
21 | O=C1O[C@@H](c2ccccc2)[C@@H](c2ccccc2)N2[C@@H](c3ccc(OCCO)cc3)[C@]3(C(=O)Nc4ccccc43)[C@@H](C(=O)NC[C@H](O)c3ccccc3)[C@H]12 | -0.462 | -0.0144 | -0.328 | -0.38 | -0.575 | -1.76 | -0.872 (inactive) | -0.53 | -0.226 | 0.496 (inactive)
22 | C=CCC(OC(C)=O)[C@@H]1[C@@H](N(Cc2cccc3ccccc23)C(=O)c2ccc(-c3ccccc3)cc2)c2cc(OCCCO)ccc2N1C(=O)Cc1ccc(OC)cc1 (stereo not given in full) | 1.29 | 1.66 | 0.68 | -0.169 | 0.516 | 2.05 | 0.324 (inactive) | -0.217 | -0.179 | 1.54 (inactive)
23 | O=C1c2ccccc2[C@](Cc2ccccc2I)(C(=O)NC2CC2)[C@H](c2ccc(CO)cc2)N1C1CCCCC1 | 0.818 | 0.835 | 0.677 | -1.02 | -1.98 | 2.11 | 0.252 (inactive) | -0.482 | -0.299 | 0.91 (inactive)
24 | O=C1C2C=CC(C(O)C3CCCCC3)N(Nc3ccc([N+](=O)[O-])cc3)C2C(=O)N1c1ccccc1 (stereo not given) | -0.0334 | 0.652 | -0.0914 | -0.157 | -1.24 | -0.876 | -2.66 (inactive) | -0.143 | 0.507 | -1.06 (inactive)
25 | CC(C)C[C@H]1NC(=O)[C@@]23C(=O)N[C@@H](Cc4ccccc4)C2[C@H](C)[C@@]2(C)O[C@H]2C3/C=C/C/C=C\CNC(=O)[C@H](Cc2ccccc2)NC1=O (stereo not given in full) | -0.278 | 0.733 | -1.03 | -0.207 | -0.567 | 0.804 | -0.172 (inactive) | -1.09 | 0.687 | 0.217 (inactive)
26 | O=C1OCC=C[C@H]2OC34C=CCN(CCN5CCOCC5)C(=O)[C@H]3N(CCCO)C(=O)[C@@H]4[C@@H]12 (stereo not given in full) | 0.74 | 1.38 | 0.811 | 1.11 | -1.16 | -0.326 | 0.584 (inactive) | 0.676 | 0.57 | -1.38 (inactive)
27 | C=C(CCCC)C(=O)CC[C@H](OC(=O)c1cccnc1)c1ccccc1OCCO | 0.414 | 1.54 | -0.664 | -3.22 | -1.65 | 0.663 | -0.916 (inactive) | -0.587 | -0.491 | 1.1 (inactive)
28 | [N-]=[N+]=Nc1ccccc1[C@H]1OC(c2ccc(OCCCO)cc2)=N[C@@]1(Cc1ccccc1)C(=O)O | 1.98 | 0.276 | 0.73 | -0.0876 | -0.532 | -0.107 | 0.222 (inactive) | -0.0546 | -1.2 | -0.724 (inactive)
29 | CC1CC/C=C\[C@H]2OC34C=CCN(C(C)(C)C)C(=O)[C@H]3N(CCCCCCO)C(=O)[C@@H]4C2C(=O)O1 (stereo not given in full) | 0.406 | 0.305 | 1.08 | 0.742 | 0.298 | 0.436 | 1.11 (inactive) | 0.563 | -0.166 | -0.43 (inactive)
30 | COCC(=C=CC[C@@H](O)c1ccccc1OCCO)C[C@@H](O)c1cc(Cl)cc(Cl)c1O | 0.14 | -0.407 | 0.0467 | -3.32 | -3.44 | -2.21 | -1.69 (inactive) | -0.881 | -1.15 | -0.106 (inactive)
31 | C=CCOC(=O)[C@H]1[C@@H]2C(=O)O[C@@H](c3ccccc3)[C@@H](c3ccccc3)N2[C@@H](c2ccc(OCCOC(=O)[C@H]3C[C@H]4C(=O)N5CCC[C@H]5C(=O)N4[C@H]3c3ccc(O)cc3)cc2)[C@]12C(=O)Nc1ccc(I)cc12 | 0.321 | 1.47 | -0.167 | -0.484 | -0.231 | -0.518 | -0.32 (inactive) | -0.00574 | -0.286 | -1.16 (inactive)
